Source: PubChem (National Center for Advancing Translational Sciences (NCATS))
Lassa entry inh: blocks Lassa virus binding to or entry into cells. Lassa virus pseudotype entry inhibition, cell reporter. Potency, µM (titrated, usually from 37.9 µM), without a hit: top-dose activity change, negative = inhibition, actives largely listed as inhibitors. 300,000 tested, 1.2% active; calls by dose curve; tested in HEK293 cells; also: potency is read from the fitted curve at half-maximal effect; nearly all actives have a fitted effect of over 50% in size
Vaccinia mCherry: inhibitors of vaccinia virus infection (mCherry reporter signal); Vaccinia virus mCherry reporter infection, fluorescence; Potency, µM (titrated, usually from 36.5 µM), for the others: at the top dose activity change, negative = inhibition, usual class: inhibitors; 310,000 tested, 0.63% active; calls by dose curve; tested in A549 cells; also: potency is read from the fitted curve at half-maximal effect; nearly all actives have a fitted effect of over 35% in size
HCMV antiviral: inhibitors of human cytomegalovirus; HFF cells, HCMV-luciferase reporter, 72 h; active compounds read low; activity change, negative = inhibition, % at 57.5 µM; 410,000 tested, 4.5% active; in the data active = activity change below about -60%; inconclusive = no clear call, values can overlap the other calls; inactive = above about -39%
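After 16 h attachment at 37C, HFF cells received test compound and HCMV-luciferase (1 PFU/cell); reporter luminescence read 72 h later, data normalized against buffer-only and known inhibitor Salinomycin.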
VACV Venus inh: vaccinia inhibition (Venus reporter); Vaccinia virus Venus reporter expression, fluorescence; Potency, µM (titrated, usually from 36.5 µM), for the others: top-dose activity change, negative = inhibition, most hits filed as inhibitors; 330,000 tested, 0.46% active; AID 720580; calls by dose curve; tested in A549 cells; also: potency is read from the fitted curve at half-maximal effect; nearly all actives have a fitted effect of over 30% in size
Marburg entry inh: Marburg virus entry inhibition. Marburg virus pseudotyped entry inhibition, cell reporter. Potency, µM (top dose mostly 37.8 µM), for inactives: at the highest dose activity change, negative = inhibition, usual class: inhibitors. 300,000 tested, 1.8% active; calls by dose curve; tested in HEK293 cells; also: potency is read from the fitted curve at half-maximal effect
FMDV antiviral: blocks foot and mouth disease virus. FMDV antiviral cell-based qHTS. Potency, µM (highest dose often 57.9 µM), for the others: top-dose activity change, negative = inhibition, usual class: inhibitors. AID 1159524. 410,000 tested, 1.2% active; calls by dose curve; tested in HEK293T cells; also: read-out not given here; potency is read from the fitted curve at half-maximal effect; nearly all actives have a fitted effect of over 45% in size
Numbers without * were called inactive; i = inactive; ? = inconclusive; . = no result given; [ ] = remark or other dose. Only some compounds are listed: those with a hit (about 6.5% of all), similar ones and a draw of the others. % is scaled to controls: 0 for no effect and ±100 for the full control effect.

SMILES	Lassa entry inh	Vaccinia mCherry	HCMV antiviral	VACV Venus inh	Marburg entry inh	FMDV antiviral
N#Cc1cccc(C(c2nnnn2Cc2ccccc2)N2CCCC2)c1 (stereo not drawn)	2%	-2%	14	-15%	0%	.
COc1ccc(S(=O)(=O)NCc2cccnc2)cc1OC	-2%[46.1 µM]	i	23	-13%	5%[46.1 µM]	25%
O=C(CCN1C(=O)/C(=C/c2ccccc2Cl)SC1=S)Nc1ccccn1	.	.	4	.	.	-26%
NC(=S)Nc1cccc2cccnc12	1%	.	-79*	-16%	19%	-10%
CN1CCC(Oc2ccccc2Sc2ccccc2)CC1	8.2µM*	?	-77*	?	10µM*	?
O=[N+]([O-])c1cc(-c2csc(NCCc3nc4cc(C(F)(F)F)ccc4n3CCCO)n2)ccc1Cl	.	i	16	-11%	.	?
COc1ccc2c(c1)OC(C)CN(CCNC(=O)c1cccc(N3CCNC3=O)c1)C2 (stereo not drawn)	.	-16%	.	-15%	.	4%
CCc1ccc(C(C)NC(=S)NC2CCCCC2)cc1 (stereo not drawn)	.	.	.	.	.	-11%
O=C(NCCc1ccc(F)cc1)C(=O)NCC(c1cccs1)S(=O)(=O)c1ccc(F)cc1 (stereo not drawn)	?	-23%	-21	-18%	.	?
Cc1ccc2c(c1)-c1onc(C(=O)N(C)c3ccc(F)cc3)c1CO2	2%[46.1 µM]	3%	0	0%	.	30%
COc1cc(NC(=O)Cc2ccccc2)ccc1NC(=O)c1ccco1	0%	.	-9	.	25%	69%
Cc1nn(CC(=O)NCCCN2CCCC2=O)c(C)c1[N+](=O)[O-]	?	?	-37	-21%	11µM*	-4%
C#CCn1c(S(=O)(=O)Cc2ccccc2Cl)nc(-c2ccccc2)c1-c1ccccc1	.	.	-70*	.	-7%	-17%
O=C1ON=C(c2ccc(Cl)cc2)/C1=C/c1ccc(O)cc1	-23%	7%	-100*	8%	?	13µM*
COc1ccc2nc3sc(C(=O)Nc4cc(Cl)c(OC)cc4OC)cc3cc2c1	18%[46.1 µM]	?	-9	?	?	-3%
COc1ccc(CNS(=O)(=O)c2ccc3c(c2)CCN3C(=O)C2CC2)cc1	-17%	i	-62*	-10%	1%	-30%
CCOC(=O)N1CCN(Cc2nc3cc(NC(=O)c4ccc(OC)cc4)ccc3n2C(C)C)CC1	?	?	-36	?	?	0%
COc1cc(/C=C/c2cc(C(F)(F)F)[nH]c(=O)n2)cc(OC)c1OC	?	?	-97*	?	?	?
Cc1ccc(C(C)C)c(OCC(O)CN2CCc3ccccc3C2)c1 (stereo not drawn)	?	10µM*	-17	?	?	?
Cn1cnc(S(=O)(=O)N2CCC(C(=O)N3CCN(c4ccc(Cl)cc4)CC3)CC2)c1	-12%[46.1 µM]	-14%	-14	-18%	.	-7%
O=[N+]([O-])c1ccc2c(c1)oc1ccccc12	-5%	.	-93*	.	-17%	-13%
COc1ccc(OC)c(-c2nnc3n(Cc4ccc(C)cc4)c(=O)c4ccccc4n23)c1	1%[46.1 µM]	-13%	-31	5%	-9%[46.1 µM]	?
Cc1cc(C)c(O)c(-c2cc(C(=O)Nc3ccc(S(=O)(=O)N4CCOCC4)cc3)[nH]n2)c1	?	10µM*	-76*	13µM*	?	?
CCOc1ccc(-c2nc(C#N)c(N3CCN(C)CC3)o2)cc1	?	-9%	-61*	-18%	3%	-2%
O=C(CSCC(=O)NN=Cc1ccccc1O)NN=Cc1ccccc1O	?	?	-13	?	?	56%
NC(=O)Nc1ccc(C(=O)N2CCN(S(=O)(=O)Cc3ccccc3)CC2)cc1	.	.	5	.	.	-12%
Cn1c2ccccc2c2ccc3c(c21)C(=O)C=CC3=O	10%	-11%	26	13%	3%	20µM*
COc1cc(/C=N/NC(=O)c2ccncc2)ccc1OC(=O)c1cccc(Br)c1	26%[46.1 µM]	-6%	32	-10%	1%[46.1 µM]	-14%
CN(C)CCCN(C(=O)CCc1ccccc1)c1nc2ccc(Br)cc2s1	?	?	0	?	?	25µM*
CC(Nc1ccccc1N1CCCCC1)C(=O)N1CCc2ccccc21 (stereo not drawn)	-3%	-3%	-70*	-16%	-8%	?
